PubChem BioAssay AID1159580 (chemical genetic matrix, 2015)
Out of some 5,500 compounds screened, about 2,000 (36%) were called active. Not shown: some 18% with an inconclusive outcome. No stated cut-off is given here; in the data, active means normalized growth mostly below about 0.91 (no sharp cut-off); inconclusive means no clear call, values can overlap the other calls; inactive means mostly above about 0.92. The list shows a part of the results.

Experiment: chemical genetic growth profiling, strain panel (AID 1159580);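 further: tested at 20 µM; growth read once vehicle control cultures reached saturation at 30 °C; 1 = growth at the plate median or of vehicle wells; lower values mean less growth of the strain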
Details: growth OD

Measured: normalized growth

COc1ccc2ccc(=O)oc2c1CC=C(C)C
inactive: S. cerevisiae deletion strains, locus YAL021C, strain ccr4, active compounds read low 1.02 | S. cerevisiae deletion strains, locus YBR171W, strain sec66, active compounds read low 0.896 | S. cerevisiae deletion strains, locus YDL005C, strain med2, active compounds read low 0.948 | S. cerevisiae deletion strains, locus YDL185W, strain tfp1, active compounds read low 0.928 | S. cerevisiae deletion strains, locus YDR069C, strain doa4, active compounds read low 1.03 | S. cerevisiae deletion strains, locus YDR195W, strain ref2 1.02 | S. cerevisiae deletion strains, locus YDR297W, strain sur2, active compounds read low 0.934 | S. cerevisiae deletion strains, locus YDR334W, strain swr1, active compounds read low 0.936 | S. cerevisiae deletion strains, locus YDR335W, strain msn5, active compounds read low 0.95 | S. cerevisiae deletion strains, locus YEL037C, strain rad23, active compounds read low 0.935 | S. cerevisiae deletion strains, locus YEL061C, strain CIN8 (second series), active compounds read low 0.921 | S. cerevisiae deletion strains, locus YER015W, strain faa2, active compounds read low 0.935 | S. cerevisiae deletion strains, locus YER111C, strain swi4, active compounds read low 0.942 | S. cerevisiae deletion strains, locus YFR010W, strain ubp6, active compounds read low 0.923 | S. cerevisiae deletion strains, locus YGL173C, strain kem1, active compounds read low 0.94 | S. cerevisiae deletion strains, locus YHR027C, strain rpn1, active compounds read low 0.957 | S. cerevisiae deletion strains, locus YIL073C, strain SPO22, active compounds read low 0.85 | S. cerevisiae deletion strains, locus YJL095W, strain BCK1 (second series), active compounds read low 0.936 | S. cerevisiae deletion strains, locus YJL115W, strain asf1, active compounds read low 0.967 | S. cerevisiae deletion strains, locus YJL154C, strain vps35, active compounds read low 0.944 | S. cerevisiae deletion strains, locus YJL168C, strain set2, active compounds read low 0.941 | S. cerevisiae deletion strains, locus YJL187C, strain SWE1, active compounds read low 0.937 | S. cerevisiae deletion strains, locus YKL160W, strain elf1, active compounds read low 0.912 | S. cerevisiae deletion strains, locus YLL041C, strain sdh2, active compounds read low 0.945 | S. cerevisiae deletion strains, locus YLR342W, strain FKS1, active compounds read low 0.923 | S. cerevisiae deletion strains, locus YLR384C, strain iki3, active compounds read low 0.957 | S. cerevisiae deletion strains, locus YML016C, strain PPZ1, active compounds read low 0.926 | S. cerevisiae deletion strains, locus YMR231W, strain pep5, active compounds read low 0.935 | S. cerevisiae deletion strains, locus YMR307W, strain GAS1, active compounds read low 0.706 | S. cerevisiae deletion strains, locus YNL209W, strain ssb2, active compounds read low 0.958 | S. cerevisiae deletion strains, locus YNL248C, strain rpa49, active compounds read low 0.971 | S. cerevisiae deletion strains, locus YNL250W, strain rad50, active compounds read low 0.918 | S. cerevisiae deletion strains, locus YOL012C, strain htz1 0.768 | S. cerevisiae deletion strains, locus YOR061W, strain CKA2, active compounds read low 0.929 | S. cerevisiae deletion strains, locus YOR080W, strain dia2, active compounds read low 0.93 | S. cerevisiae deletion strains, locus YOR083W, strain WHI5, active compounds read low 0.895 | S. cerevisiae deletion strains, locus YOR106W, strain vam3, active compounds read low 0.917 | S. cerevisiae deletion strains, locus YPL051W, strain arl3, active compounds read low 0.931 | S. cerevisiae deletion strains, locus YPL106C, strain sse1, active compounds read low 0.917 | S. cerevisiae deletion strains, locus YPL240C, strain hsp82, active compounds read low 0.96 | S. cerevisiae deletion strains, locus YPR141C, strain kar3, active compounds read low 0.937
active: S. cerevisiae deletion strains, locus YAL026C, strain drs2, active compounds read low 0.883 | S. cerevisiae deletion strains, locus YAL030W, strain snc1, active compounds read low 0.92 | S. cerevisiae deletion strains, locus YBL061C, strain skt5, active compounds read low 0.912 | S. cerevisiae deletion strains, locus YBR009C, strain hhf1, active compounds read low 0.769 | S. cerevisiae deletion strains, locus YBR021W, strain FUR4, active compounds read low 0.662 | S. cerevisiae deletion strains, locus YBR023C, strain chs3, active compounds read low 0.843 | S. cerevisiae deletion strains, locus YBR229C, strain ROT2, active compounds read low 0.885 | S. cerevisiae deletion strains, locus YBR231C, strain swc5, active compounds read low 0.866 | S. cerevisiae deletion strains, locus YBR279W, strain paf1, active compounds read low 0.929 | S. cerevisiae deletion strains, locus YCL011C, strain gbp2, active compounds read low 0.787 | S. cerevisiae deletion strains, locus YCL016C, strain dcc1, active compounds read low 0.891 | S. cerevisiae deletion strains, locus YCL029C, strain bik1, active compounds read low 0.826 | S. cerevisiae deletion strains, locus YCL061C, strain MRC1, active compounds read low 0.835 | S. cerevisiae deletion strains, locus YCL069W, strain vba3, active compounds read low 0.919 | S. cerevisiae deletion strains, locus YCR088W, strain abp1, active compounds read low 0.915 | S. cerevisiae deletion strains, locus YDL035C, strain GPR1, active compounds read low 0.794 | S. cerevisiae deletion strains, locus YDL040C, strain nat1, active compounds read low 0.91 | S. cerevisiae deletion strains, locus YDL074C, strain BRE1, active compounds read low 0.752 | S. cerevisiae deletion strains, locus YDL101C, strain DUN1, active compounds read low 0.768 | S. cerevisiae deletion strains, locus YDL192W, strain arf1, active compounds read low 0.794 | S. cerevisiae deletion strains, locus YDR001C, strain nth1, active compounds read low 0.909 | S. cerevisiae deletion strains, locus YDR101C, strain arx1, active compounds read low 0.823 | S. cerevisiae deletion strains, locus YDR137W, strain rgp1, active compounds read low 0.715 | S. cerevisiae deletion strains, locus YDR159W, strain sac3, active compounds read low 0.771 | S. cerevisiae deletion strains, locus YDR162C, strain NBP2, active compounds read low 0.645 | S. cerevisiae deletion strains, locus YDR318W, strain mcm21, active compounds read low 0.741 | S. cerevisiae deletion strains, locus YDR388W, active compounds read low 0.89 | S. cerevisiae deletion strains, locus YDR392W, strain spt3, active compounds read low 0.396 | S. cerevisiae deletion strains, locus YDR502C, strain sam2, active compounds read low 0.788 | S. cerevisiae deletion strains, locus YEL003W, strain gim4, active compounds read low 0.832 | S. cerevisiae deletion strains, locus YEL061C, strain CIN8, active compounds read low 0.774 | S. cerevisiae deletion strains, locus YER016W, strain bim1, active compounds read low 0.91 | S. cerevisiae deletion strains, locus YER110C, active compounds read low 0.873 | S. cerevisiae deletion strains, locus YER155C, strain BEM2 (second series), active compounds read low 0.434 | S. cerevisiae deletion strains, locus YER155C, strain BEM2, active compounds read low 0.657 | S. cerevisiae deletion strains, locus YER167W, strain BCK2, active compounds read low 0.561 | S. cerevisiae deletion strains, locus YGL078C, strain dbp3, active compounds read low 0.917 | S. cerevisiae deletion strains, locus YGL086W, strain mad1, active compounds read low 0.844 | S. cerevisiae deletion strains, locus YGL167C, strain pmr1, active compounds read low 0.908 | S. cerevisiae deletion strains, locus YGL227W, strain vid30, active compounds read low 0.875 | S. cerevisiae deletion strains, locus YGL240W, strain doc1, active compounds read low 0.701 | S. cerevisiae deletion strains, locus YGL248W, strain PDE1, active compounds read low 0.704 | S. cerevisiae deletion strains, locus YGL253W, strain hxk2, active compounds read low 0.818 | S. cerevisiae deletion strains, locus YGR135W, strain pre9, active compounds read low 0.75 | S. cerevisiae deletion strains, locus YGR252W, strain gcn5, active compounds read low 0.583 | S. cerevisiae deletion strains, locus YHR013C, strain ard1, active compounds read low 0.801 | S. cerevisiae deletion strains, locus YHR030C, strain SLT2, active compounds read low 0.831 | S. cerevisiae deletion strains, locus YHR079C, strain IRE1 (second series), active compounds read low 0.896 | S. cerevisiae deletion strains, locus YHR094C, strain hxt1, active compounds read low 0.898 | S. cerevisiae deletion strains, locus YHR129C, strain ARP1, active compounds read low 0.741 | S. cerevisiae deletion strains, locus YHR142W, strain chs7, active compounds read low 0.739 | S. cerevisiae deletion strains, locus YHR200W, strain rpn10, active compounds read low 0.812 | S. cerevisiae deletion strains, locus YIL066C, strain RNR3, active compounds read low 0.622 | S. cerevisiae deletion strains, locus YIL125W, strain kgd1, active compounds read low 0.888 | S. cerevisiae deletion strains, locus YIR030C, strain dcg1, active compounds read low 0.841 | S. cerevisiae deletion strains, locus YJL092W, strain hpr5, active compounds read low 0.896 | S. cerevisiae deletion strains, locus YJL095W, strain BCK1, active compounds read low 0.566 | S. cerevisiae deletion strains, locus YJL129C, strain trk1, active compounds read low 0.866 | S. cerevisiae deletion strains, locus YJL134W, strain LCB3, active compounds read low 0.921 | S. cerevisiae deletion strains, locus YJL164C, strain tpk1, active compounds read low 0.883 | S. cerevisiae deletion strains, locus YJL166W, strain qcr8, active compounds read low 0.803 | S. cerevisiae deletion strains, locus YJL187C, strain SWE1 (second series), active compounds read low 0.783 | S. cerevisiae deletion strains, locus YJR043C, strain POL32, active compounds read low 0.538 | S. cerevisiae deletion strains, locus YKL009W, strain mrt4, active compounds read low 0.873 | S. cerevisiae deletion strains, locus YKL068W, active compounds read low 0.898 | S. cerevisiae deletion strains, locus YKL085W, strain MDH1 (second series), active compounds read low 0.916 | S. cerevisiae deletion strains, locus YKL085W, strain MDH1, active compounds read low 0.916 | S. cerevisiae deletion strains, locus YKR001C, strain vps1, active compounds read low 0.589 | S. cerevisiae deletion strains, locus YKR026C, strain gcn3, active compounds read low 0.906 | S. cerevisiae deletion strains, locus YKR091W, strain srl3, active compounds read low 0.926 | S. cerevisiae deletion strains, locus YLL001W, strain dnm1, active compounds read low 0.87 | S. cerevisiae deletion strains, locus YLL026W, active compounds read low 0.857 | S. cerevisiae deletion strains, locus YLR027C, strain aat2, active compounds read low 0.845 | S. cerevisiae deletion strains, locus YLR039C, strain RIC1, active compounds read low 0.438 | S. cerevisiae deletion strains, locus YLR058C, strain SHM2, active compounds read low 0.794 | S. cerevisiae deletion strains, locus YLR102C, strain apc9, active compounds read low 0.891 | S. cerevisiae deletion strains, locus YLR221C, strain rsa3, active compounds read low 0.871 | S. cerevisiae deletion strains, locus YLR258W, strain gsy2, active compounds read low 0.848 | S. cerevisiae deletion strains, locus YLR262C, strain YPT6 (second series), active compounds read low 0.642 | S. cerevisiae deletion strains, locus YLR262C, strain YPT6, active compounds read low 0.476 | S. cerevisiae deletion strains, locus YLR268W, strain sec22, active compounds read low 0.723 | S. cerevisiae deletion strains, locus YLR320W, strain mms22, active compounds read low 0.607 | S. cerevisiae deletion strains, locus YLR330W, strain CHS5, active compounds read low 0.658 | S. cerevisiae deletion strains, locus YLR342W, strain FKS1 (second series), active compounds read low 0.705 | S. cerevisiae deletion strains, locus YLR357W, strain rsc2, active compounds read low 0.761 | S. cerevisiae deletion strains, locus YLR370C, strain arc18, active compounds read low 0.899 | S. cerevisiae deletion strains, locus YLR371W, strain rom2, active compounds read low 0.889 | S. cerevisiae deletion strains, locus YLR418C, strain cdc73, active compounds read low 0.492 | S. cerevisiae deletion strains, locus YML032C, strain rad52, active compounds read low 0.779 | S. cerevisiae deletion strains, locus YML120C, strain ndi1, active compounds read low 0.822 | S. cerevisiae deletion strains, locus YML124C, strain tub3, active compounds read low 0.859 | S. cerevisiae deletion strains, locus YMR058W, strain fet3, active compounds read low 0.89 | S. cerevisiae deletion strains, locus YMR078C, strain ctf18, active compounds read low 0.891 | S. cerevisiae deletion strains, locus YMR125W, strain sto1, active compounds read low 0.81 | S. cerevisiae deletion strains, locus YMR129W, active compounds read low 0.904 | S. cerevisiae deletion strains, locus YMR205C, strain PFK2, active compounds read low 0.659 | S. cerevisiae deletion strains, locus YMR223W, strain ubp8, active compounds read low 0.797 | S. cerevisiae deletion strains, locus YMR263W, strain SAP30, active compounds read low 0.826 | S. cerevisiae deletion strains, locus YNL067W, strain RPL9B, active compounds read low 0.762 | S. cerevisiae deletion strains, locus YNL071W, strain lat1, active compounds read low 0.672 | S. cerevisiae deletion strains, locus YNL153C, strain GIM3, active compounds read low 0.713 | S. cerevisiae deletion strains, locus YNL233W, strain BNI4, active compounds read low 0.567 | S. cerevisiae deletion strains, locus YNL271C, strain bni1, active compounds read low 0.907 | S. cerevisiae deletion strains, locus YNL298W, strain CLA4, active compounds read low 0.829 | S. cerevisiae deletion strains, locus YNL307C, strain MCK1, active compounds read low 0.381 | S. cerevisiae deletion strains, locus YNL322C, strain KRE1 (second series), active compounds read low 0.807 | S. cerevisiae deletion strains, locus YNL322C, strain KRE1, active compounds read low 0.804 | S. cerevisiae deletion strains, locus YNR049C, strain mso1, active compounds read low 0.914 | S. cerevisiae deletion strains, locus YNR052C, strain pop2, active compounds read low 0.909 | S. cerevisiae deletion strains, locus YOL147C, strain pex11, active compounds read low 0.726 | S. cerevisiae deletion strains, locus YOR001W, strain rrp6, active compounds read low 0.889 | S. cerevisiae deletion strains, locus YOR069W, strain VPS5, active compounds read low 0.89 | S. cerevisiae deletion strains, locus YOR070C, strain gyp1, active compounds read low 0.917 | S. cerevisiae deletion strains, locus YOR136W, strain idh2, active compounds read low 0.911 | S. cerevisiae deletion strains, locus YOR144C, strain elg1, active compounds read low 0.855 | S. cerevisiae deletion strains, locus YOR184W, strain ser1, active compounds read low 0.481 | S. cerevisiae deletion strains, locus YOR265W, strain rbl2, active compounds read low 0.921 | S. cerevisiae deletion strains, locus YOR270C, strain vph1, active compounds read low 0.532 | S. cerevisiae deletion strains, locus YOR290C, strain snf2, active compounds read low 0.712 | S. cerevisiae deletion strains, locus YOR316C, strain cot1, active compounds read low 0.864 | S. cerevisiae deletion strains, locus YPL078C, strain atp4, active compounds read low 0.845 | S. cerevisiae deletion strains, locus YPR119W, strain clb2, active compounds read low 0.888 | S. cerevisiae deletion strains, locus YPR163C, strain tif3, active compounds read low 0.796 | S. cerevisiae deletion strains, locus YPR167C, strain met16, active compounds read low 0.799 | S. cerevisiae deletion strains, strain wtn01, active compounds read low 0.843 | S. cerevisiae strains, strain wild type, active compounds read low 0.798
